Bioassay records: PubChem BioAssay, National Center for Advancing Translational Sciences (NCATS)
Only some compounds are listed: those with a hit (about 3.3% of all), similar ones and a draw of the others.
Vaccinia mCherry: inhibitors of vaccinia virus infection (mCherry reporter signal); Vaccinia virus mCherry reporter infection, fluorescence; Potency, µM (titrated, usually from 36.5 µM), for inactives: at the top dose activity change, negative = inhibition, hits mostly inhibitors; 0.63% of 310,000 active; calls by dose curve; tested in A549 cells; note: nearly all actives have a fitted effect of over 35% in size
Vaccinia Venus: inhibitors of vaccinia virus (Venus reporter); 0.46% of 330,000 active; AID 720580; Potency, µM (series often up to 36.5 µM), for the others: top-dose activity change, negative = inhibition, usual class: inhibitors; Vaccinia virus Venus reporter expression, fluorescence; calls by dose curve; tested in A549 cells; note: nearly all actives have a fitted effect of over 30% in size
HCV inh: HCV inhibition; Huh7.5.1 HCVcc-Cre infection, luciferase reporter, 44 h; Potency, µM (highest dose often 41.8 µM), inactives show at the highest dose activity change, negative = inhibition, usual class: inhibitors; 3.4% of 340,000 active; active = well fitted inhibition curve with a large enough effect; inconclusive = small, poorly fitted or top-dose-only effect, or another doubt; inactive = no such curve, though single readings can be large or run the other way
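Compounds are dispensed onto cells plated 4 h earlier at 1,000 per well, with HCVcc-Cre virus (about 0.5 moi) added next. Following 44 h of culture, luminescent signal is measured for 15 sec after 15 min with substrate at room temperature.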
Starred values were filed as active, the others as inactive; i = inactive; ? = inconclusive; / = not tested or not shown; [ ] = remark or other dose. % is set by controls: 0 for no effect and ±100 for the full control effect; potency is the fitted concentration of half-maximal effect.

SMILES	Vaccinia mCherry	Vaccinia Venus	HCV inh
NNC(=O)c1sc(-c2ccccc2)cc1N	-27%	-21%	24%
O=C1CCCc2cc(S(=O)(=O)N3CCCC(C(=O)NCc4ccccc4Cl)C3)ccc2N1 (stereo not drawn)	-13%	-7%	/
COc1ccc2oc(C(=O)c3ccccc3)c(NC(=O)CN3CCN(C)CC3)c2c1	-19%	-10%	1%
O=C(C1CCCCC1)N1CCc2[nH]c3ccc(F)cc3c2C1	/	/	-9%
O=C(c1ccc(-c2ccccc2Cl)o1)N1CCN(S(=O)(=O)c2cccs2)CC1	-12%	-29%	14µM*
COc1cc(C(=O)Nc2cccc(C(C)=O)c2)cc(OC)c1OC	/	/	-13%
CC12CCC(=O)N1C(C(=O)Nc1ccccc1N1CCCCC1)CS2 (stereo not drawn)	i	-7%	6%
CCSc1nnc2c(n1)[nH]c1c(C)cccc12	?	?	32µM*
CN(C)c1ccc(/C=N\Nc2ccc([N+](=O)[O-])cc2[N+](=O)[O-])cc1Br	25%	-7%	/
O=C(O)c1cccc(NC(=O)c2cccc(S(=O)(=O)Nc3cccc(F)c3)c2)c1	-8%	-1%	/
O=C(Cc1ccccc1Cl)NO	-23%	-16%	/
CC(=O)c1c(O)cc(O)cc1CC(=O)O	5%	-5%	0.89µM*
Cc1ccc(C)c(N2CCN(C(=O)CN3C(=O)COc4ccc(S(=O)(=O)N5CCC(C)CC5)cc43)CC2)c1	-2%	9%	/
CCOC(=O)c1c(CN2CCN(C)CC2)oc2ccc(O)cc12	/	/	8%
CN1CCCC(CC2c3ccccc3Sc3ccccc32)C1 (stereo not drawn)	-18%	-29%	2.8µM*
OC[C@@H]1CN(Cc2ccc(F)cc2)C[C@H](n2cnc3c(N4CCOCC4)ncnc32)O1	-5%	4%	/
CC(C)(C)N1C(=O)[C@H]2[C@@H](c3ccc(Br)cc3)N3C(=O)N(c4ccccc4)C(=O)[C@@]3(C)[C@H]2C1=O	i	-2%	22%
CCOc1ccccc1C(=O)NC1CCN(CC(=O)Nc2cc(OC)ccc2OC)CC1	/	/	11µM*
COc1ccc2c(-c3ccc(SC)cc3)c(-c3ccc(S(C)(=O)=O)cc3)sc2c1	-13%	0%	?
Cc1ccc(NC(=O)Cc2ccccc2)cc1S(=O)(=O)N1CCOCC1	-21%	-10%	0%
O=C(Cc1cccs1)Nc1nc(-c2ccc(F)c(F)c2)cs1	?	-8%	?
Oc1cccc2ccc[n+](CC(O)CBr)c12 (stereo not drawn)	16%	-4%	/
COc1ccc(N2CCN(C(=O)c3ccc(NS(=O)(=O)c4cccc(F)c4)cc3)CC2)cc1	/	/	-8%
COc1ccc([N+](=O)[O-])cc1N(CC(=O)NCCSc1ccc(C)cc1)S(C)(=O)=O	-5%	-19%	?
CC(C)c1cccc(C(C)C)c1OC(=O)[C@H]1OC(c2ccc(Br)cc2)=C[C@@H]1c1ccc(Br)cc1	i	-25%	10%
SMILES	Vaccinia mCherry	Vaccinia Venus	HCV inh
Cc1cc(C)c2nccc(/C=C/c3ccc(N(C)C)cc3)c2c1	-22%	-10%	/
c1cncc(-c2nc(NCC3COc4ccccc4O3)c3ccccc3n2)c1 (stereo not drawn)	?	11µM*	11µM*
CC1=C(C(=O)OCc2ccccc2)C(c2ccccc2Br)NC(=O)N1 (stereo not drawn)	i	-14%	10µM*
Oc1ccc(Nc2nc(-c3ccccc3)nc3ccccc23)cc1	?	?	10µM*
COC(=O)c1ccc(NC(=O)c2cccc(N3C(=O)C4C5C=CC(C6CC56)C4C3=O)c2)cc1 (stereo not drawn)	-16%	-15%	5µM*
O=C(Nc1ccccc1Cl)c1ccc2nc(N3CCOCC3)sc2c1	i	-5%	-5%
Cc1ccc(-c2nnc3n2N=C(c2ccccc2)CS3)cc1	-15%	-10%	-4%
CC(=O)c1ccccc1-c1ccc2c(c1)CC(CNC(=O)c1ccnc(Cl)c1)O2 (stereo not drawn)	-15%	?	/
CC(C)Cn1c(=O)c2sccc2n2c(CCCC(=O)NCCc3ccccc3)nnc12	-7%	-11%	/
O=C(O)/C=C(\CC(=O)O)C(=O)O	i	0%	/
CCC1CCc2nc3sc(C(=O)Nc4ccc(F)cc4F)c(N)c3cc2C1 (stereo not drawn)	-8%	3%	/
O=C(CCl)N(C/C=C/c1ccccc1)c1ccc2c(c1)OCCO2	-6%	-25%	2.2µM*
CC(C)(C)NC(=O)C(c1ccc(-c2ccccc2)cc1)N(C[C@H]1CC[C@@H]([C@@H]2CC[C@H](CO)O2)O1)C(=O)c1ccc(-c2ccccc2)cc1 (stereo partly drawn)	28µM*	?	-24%
CCCCn1nnc(NC(=O)c2ccc(-c3ccccc3[N+](=O)[O-])o2)n1	i	-10%	?
Cc1cc(NCCCCCCCNc2cc(C)nc3cc([N+](=O)[O-])ccc23)c2ccc([N+](=O)[O-])cc2n1	?	10µM*	10µM*
CC(=O)c1c(C)[nH]c(C(=O)OCC(=O)Nc2ccc(C)cc2[N+](=O)[O-])c1C	/	/	2.8µM*
COc1cccc(CNC(=O)c2c(OC)cc(=O)n3c2CCN(C(=O)C2CC24CCCC4)CC3)c1 (stereo not drawn)	-10%	4%	/
Cc1ccc2[nH]c3c(c2c1)CCNC3=O	-10%	-12%	-26%
COc1ccccc1NC(=O)Nc1nc(CC(=O)N2CCN(c3ccccc3)CC2)cs1	1µM*	-28%	13µM*
NC(=S)N=Nc1c(O)n(CCCl)c2ccc(Cl)cc12	2.2µM*	?	?
Cc1nc2ccn(Cc3cccs3)c(=O)c2cc1C(=O)N1CCN(c2ccccc2F)CC1	-14%	-8%	/
N#Cc1ccccc1S(=O)(=O)N1CCN(c2nc(-c3cccs3)nc3ccccc23)CC1	-11%	-12%	/
COc1ccc2cc(C(=O)N3CCN(c4ccc(F)cc4)CC3)[nH]c2c1	/	/	-26%
COc1ccc(NC(=O)COc2ccccc2Cl)cc1S(=O)(=O)N1CCCCC1	-31%	?	10µM*
COc1cc2c(cc1NC(=O)CSc1nnc(COc3ccc(Cl)cc3)n1C)oc1ccccc12	/	/	6.3µM*
SMILES	Vaccinia mCherry	Vaccinia Venus	HCV inh
COc1cc2c(cc1NC(=O)CSc1cccc[n+]1[O-])oc1ccccc12	i	-10%	?
Cc1ccc(S(=O)(=O)/N=C2/C=C(Sc3ncn[nH]3)C(=O)c3ccccc32)cc1	2.8µM*	7.1µM*	4µM*
Cc1ccccc1-c1cc(-c2ccccc2O)n[nH]1	-8%	-25%	7.1µM*
CCOc1ccc(N(C)S(=O)(=O)c2ccc(C)c(C(=O)NCc3cccs3)c2)cc1	/	/	14µM*
CCOc1ccc(-c2cc(C(=O)NC(C)c3ccccc3)c3ccccc3n2)cc1 (stereo not drawn)	-19%	-12%	/
COC1C=CC23c4cc5c(cc4CN(CC2O)C3C1)OCO5 (stereo not drawn)	1.3µM*	1.8µM*	/
c1ccc(CCc2nnc3n2CCN(Cc2ccc4ccccc4n2)CC3)cc1	-12%	-9%	/
